Bioassay records: PubChem BioAssay, NMMLSC
Shown are actives, neighbours in structure and some others; about 2.9% of the full set was active somewhere.
MEKK2 WT-MEK5: modulators of MEK5 binding to wildtype MEKK2, primary screen, biochemical, multiplex bead flow cytometry, Alexa488-MEK5; Mitogen-activated protein kinase kinase kinase 2 (Homo sapiens), Q9Y2U5; Alexa488-MEK5 binding to MEKK2 WT; actives lie on both sides; binding response (% of control), % at 10 µM; 290,000 tested, 1.1% active; AID 1531, 2009; in the data active = binding response below about 67% or above about 130%
MEKK3 PB1 HTS: modulators of MEKK3-MEK5 PB1 binding, primary screen, biochemical, wildtype MEKK3, multiplex bead flow cytometry, Alexa488-MEK5; AID 1529, 2009; Mitogen-activated protein kinase kinase kinase 3 (Homo sapiens), Q99759; bead-based flow cytometry, Alexa488-MEK5 binding to MEKK3; actives lie on both sides; 0 = blocked by unlabeled MEK5, 100 = vehicle; binding response (% of control), % at 10 µM; 290,000 tested, 1.4% active;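 active = binding response more than 3 SD above or below the average of its plate-row segment, actives on both sides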;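 also: Alexa488 bead fluorescence after subtracting the streptavidin-only scavenger bead signal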
Beta2AR agonist: beta2AR agonists driving receptor internalization, primary screen, cell-based, FAP fluorogen, flow cytometry | Beta-2 adrenergic receptor (Homo sapiens), P07550 | Am2.2-beta2AR cells | response, % (test concentration not listed) | 340,000 tested, 0.43% active | AID 504454, 2011;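 active = response above a set limit, near 3 SD of response in nonfluorescent compounds, cut at about 42% in these data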
Target sequence (P07550 whole entry, looked up): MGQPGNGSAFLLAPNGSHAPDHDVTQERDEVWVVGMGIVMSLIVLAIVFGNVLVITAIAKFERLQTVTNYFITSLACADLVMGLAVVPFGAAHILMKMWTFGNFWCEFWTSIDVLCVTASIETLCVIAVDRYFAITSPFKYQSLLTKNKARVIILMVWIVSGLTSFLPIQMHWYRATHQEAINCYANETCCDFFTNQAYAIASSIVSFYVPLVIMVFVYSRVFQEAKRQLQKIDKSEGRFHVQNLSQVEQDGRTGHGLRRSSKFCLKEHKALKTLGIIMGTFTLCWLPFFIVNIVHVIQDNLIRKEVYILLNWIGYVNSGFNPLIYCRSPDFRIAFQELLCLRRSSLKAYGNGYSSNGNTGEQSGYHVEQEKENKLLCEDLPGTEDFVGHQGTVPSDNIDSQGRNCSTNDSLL
MEKK2 mut-MEK5: MEK5 binding signal on mutant MEKK2 PB1, primary screen, biochemical, multiplex bead flow cytometry, Alexa488-MEK5 | Alexa488-MEK5 binding to MEKK2 mutant | percent response, % at 10 µM | 290,000 tested, 0.35% active | AID 1530, 2009; in the data active = percent response above about 24%, passing the limit was not always enough
GRK2 inh: compounds blocking aptamer binding on GRK2 – biochemical, human GRK2, bead flow cytometry, HTS, primary screen; Beta-adrenergic receptor kinase 1 (Homo sapiens), P25098; FAM-aptamer displacement from GRK2; inhibition of aptamer binding, % at 10 µM; 330,000 tested, 0.59% active;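 active = inhibition of aptamer binding above 40%, roughly 3 SD of noise, on plates passing a quality check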;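 also: median bead fluorescence of bound FAM aptamer so fluorescent compounds give negative values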
MEKK2wt confirm: modulators of MEK5 binding to wildtype MEKK2, confirmation, biochemical, single concentration, multiplex bead flow cytometry; shares compounds with MEKK3 PB1 HTS; Alexa488-MEK5 binding to MEKK2 WT; actives lie on both sides; binding response (% of control), % at 10 µM; 5,900 tested, 2.4% active; AID 1892, 2009; in the data active = binding response below about 16% or above about 210%; inactive = in between
MEKK2mut confirm: mutant MEKK2 PB1-MEK5 binding signal retest – biochemical, single concentration, multiplex bead flow cytometry, confirmation | shares compounds with MEKK3 PB1 HTS | Alexa488-MEK5 binding to MEKK2 mutant | percent response, % at 10 µM | 5,900 tested, 2% active | AID 1893, 2009; in the data active = percent response mostly above about 71%, no sharp cut-off; inactive = mostly below about 38%;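 also: higher means compound restores mutant binding toward wildtype level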
MEKK3-MEK5 inh: MEKK3 wild-type PB1 binding to MEK5, inhibitors, confirmation, biochemical, bead multiplex flow cytometry, single concentration, wildtype | binding response (% of control), % at 10 µM | Alexa488-MEK5 binding to MEKK3; stronger effect = lower value | 5,900 tested, 1.8% active | shares compounds with MEKK3 PB1 HTS | AID 1894, 2009;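 active = binding response below 72% of control, or above a set upper limit, though filed actives all read lower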;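 also: 100% = DMSO only wells and 0% = binding blocked by excess unlabeled MEK5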
* = called active by the depositor; . = no result given; ! = a repeat was not active; [ ] = remark or other dose.

SMILES | MEKK2 WT-MEK5 | MEKK3 PB1 HTS | Beta2AR agonist | MEKK2 mut-MEK5 | GRK2 inh | MEKK2wt confirm | MEKK2mut confirm | MEKK3-MEK5 inh
Cc1cc(-c2nn(-c3ccccc3F)cc2CNCCc2cnc[nH]2)c(C)s1 | 148* | 112 | 5 | 39 | 0 | 130 | 17 | 106
CC1CN(C(=O)c2cc3ccccc3oc2=O)CC(C)O1 (configuration not stated) | 96 | 82*[inhibitor] | 2 | -8 | 1 | 101 | -2 | 99
C[N+]1(CC(=O)NNc2c3ccccc3nc3ccccc23)CCOCC1 | 98 | 101 | . | -3 | 5 | . | . | .
Cc1cc(Cl)ccc1NC(=S)N(CCCN1CCOCC1)Cc1cccs1 | 106 | 128* | 2 | 0 | 0 | 108 | 3 | 105
Cc1csc2sc(-c3ccnc(SCC(=O)NCc4ccccc4)n3)c(C)c12 | 112 | 130* | 24 | 27 | 1 | 103 | -2 | 102
Cc1ccc(-c2nnn(CC(=O)NC3CCN(Cc4ccccc4)CC3)n2)cc1 | 111 | 71*[inhibitor] | 7 | 1 | 0 | 110 | 0 | 105
CCN1CCN(C(=O)C2CC(=O)N(c3ccc(Cl)cc3)C2)CC1 (configuration not stated) | 98 | 100 | 6 | 2 | 2 | . | . | .
Oc1ccccc1C=NCCN=Cc1ccccc1O | 93 | 104 | -3 | 2 | 5 | . | . | .
Cc1ccc(N2C(=O)N(CC(=O)Nc3cc(C)cc(C)c3)C(=O)C2C)cc1 (configuration not stated) | 96 | 98 | -3 | -9 | 2 | . | . | .
CCOc1ccc(CN(C)CC(=O)NCc2ccccc2Cl)cc1 | 100 | 107 | 4 | -2 | 0 | . | . | .
Cc1ccc(C23CC4CC(CC(NC(=O)NCCN(C)C)(C4)C2)C3)cc1 | 156* | 107 | 24 | 31* | 0 | 21 | -25 | 35*
CCN1C(=O)N(CC)C2C1N(CO)C(=O)N2CO (configuration not stated) | 117 | 129* | 5 | 1 | 0 | 98 | 1 | 99
CC1(C)O[C@@H]2C[C@H]3[C@@H]4CCC5=CC(=O)C=C[C@]5(C)[C@@]4(F)[C@@H](O)C[C@]3(C)[C@]2(C(=O)CO)O1 | 95 | 109 | -2 | 4 | 1 | . | . | .
COc1ccc(/C=N\NC(=O)CCc2c(C)n[nH]c2C)c(OC)c1OC | 109 | 134* | 0 | 2 | 0 | 111 | 3 | 100
O=C(C[n+]1cc(-c2ccc(Cl)c(Cl)c2)n2c1CCC2)N1c2ccccc2Sc2ccccc21 | 221* | 97 | 1 | 55* | 0 | 146 | 18 | 86
Cc1ccc(-n2ncc3c(NNC(=O)Cc4ccccc4)ncnc32)cc1 | 108 | 143* | 1 | 1 | 0 | 104 | 9 | 106
CCN(CC)CCN(C(=O)c1ccc(S(=O)(=O)N2CCCCC2)cc1)c1nc2cc3c(cc2s1)OCO3 | 127 | 132* | 27 | 2 | 0 | 132 | 31 | 110
Cc1ccc(S(=O)(=O)NCc2ccc3c(c2)cc(C)n3C)cc1 | 51*[inhibitor] | 71*[inhibitor] | 7 | -15 | 21 | 62 | -9 | 82
Cc1c(/C=C2\SC(=O)N(CC(=O)Nc3ccc4c(c3)OCO4)C2=O)c2ccccc2n1C | -2.0*[inhibitor] | 2.0*[inhibitor] | 5 | -21 | 0 | 97 | -2 | 99
Cc1ccc(/C=C2\C(=N)N3N=C(CC(=O)N4CCOCC4)SC3=NC2=O)o1 | 104 | 101 | 0 | 4 | 9 | . | . | .
Cn1cc(S(=O)(=O)N2CCNCC2)cc1C(N)=O | . | . | -5 | . | 0 | . | . | .
CC(C)(C)c1cc(C(=O)NN)n(Cc2ccc(F)cc2)n1 | 106 | 108 | 3 | -1 | 0 | . | . | .
COc1ccc(F)c(CN2CCCC(CO)(Cc3cccc(Cl)c3)C2)c1 (configuration not stated) | 106 | 106 | 2 | 5 | 1 | . | . | .
CC(C)(C)c1ccc(NC(=O)c2c(F)cccc2Cl)cc1 | 34*[inhibitor] | 47*[inhibitor] | 8 | -61 | 0 | 105 | 5 | 105
COc1ccc(/C(C)=N/NC(=O)CNC(=O)c2ccco2)c(OC)c1 | 102 | 102 | 1 | 5 | 0 | . | . | .
SMILES | MEKK2 WT-MEK5 | MEKK3 PB1 HTS | Beta2AR agonist | MEKK2 mut-MEK5 | GRK2 inh | MEKK2wt confirm | MEKK2mut confirm | MEKK3-MEK5 inh
O=C(CSc1ncccc1-c1nc2ccccc2[nH]1)Nc1ccc2c(c1)OCCO2 | 100 | 101 | -9 | -1 | 0 | . | . | .
CCOC(=O)CN1C(=O)C2(OCCCO2)c2ccccc21 | 108 | 106 | 0 | 8 | 1 | . | . | .
COc1ccccc1N1CCN(CC(O)COc2cccc3ccccc23)CC1 (configuration not stated) | 95 | 75*![inhibitor] | -11 | 1 | 0 | 119 | 14 | 106
O=c1c(-c2ccc(Br)cc2)coc2c(CN3CCCCC3)c(O)ccc12 | 103 | 100 | 2 | 2 | . | . | . | .
CC(C)CN(C(=O)C1=NN(c2ccccc2)C(=O)CC1)c1c(N)n(Cc2ccccc2)c(=O)[nH]c1=O | . | . | -2 | . | 0 | . | . | .
Nc1ccc2nc(-c3ccc(Cl)cc3)[nH]c2c1 | 114 | 107 | 5 | 12 | 0 | . | . | .
CSC1=NC(C)(C)C=C(/C=C/c2ccc(Cl)cc2Cl)N1 | 94 | 89 | 12 | -3 | 0 | . | . | .
CCOc1ccc(C2C(C(=O)Nc3ccccc3)=C(C)N=c3s/c(=C/c4cccc(OCC(=O)O)c4)c(=O)n32)cc1 (configuration not stated) | 82 | 94 | 0 | -10 | 3 | . | . | .
CCc1nc(SCC(=O)NCCc2ccccc2)c2c(=O)n(C)c(=O)n(C)c2n1 | 115 | 116 | -5 | 20 | 0 | . | . | .
CC(C)CC(=O)/C(=C/c1ccc(N(C)C)cc1)n1cncn1 | 37*[inhibitor] | 69*[inhibitor] | -5 | -9 | 2 | 104 | 0 | 102
Cc1[nH]nc2c1C(Cc1ccccc1)C(C#N)=C(N)O2 (configuration not stated) | 3.0*[inhibitor] | 2.0*[inhibitor] | 3 | -26 | 1 | 101 | -1 | 103
COc1cc(OC)c2ccc(=O)oc2c1C(CCN1CCCC(C)C1)c1ccc(N(C)C)cc1 (configuration not stated) | 104 | 96 | -5 | 2 | 0 | . | . | .
